Test results published in PubChem BioAssay (NCI).
Compounds without any hit were thinned out: in the full panel of roughly 79,000, 15% have a hit. Unmarked numbers belong to inactive results. The source made the active and inactive calls. Cut-off read from the data, not from the text of the source: active = growth inhibition above about 70%; inactive = the rest.

Tests used:
[1] = NCI Yeast Anticancer Drug Screen. Data for the rad50 strain (AID 155);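 note: 0% = growth of vehicle-only cultures of the same strain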; settings: S. cerevisiae rad50 strain growth inhibition; at 50.0 µM; active compounds read high
Method in brief: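 Readout: growth inhibition relative to vehicle-treated cultures. Compound exposure was carried out in a genetically defined yeast strain deficient in DNA damage repair.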

[2] = NCI Yeast Anticancer Drug Screen. Data for the mec2-1 strain (AID 157); settings: S. cerevisiae mec2-1 strain, at 50.0 µM, active compounds read high
Method in brief: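 Compounds were applied to mec2-1 yeast cells. Their growth was then compared with that of vehicle-treated cultures to give growth inhibition.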

[3] = NCI Yeast Anticancer Drug Screen. Data for the sgs1 mgt1 strain (AID 161);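 note: 0% = growth of cultures given vehicle only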; settings: S. cerevisiae sgs1 mgt1 strain, at 50.0 µM, active compounds read high
Method in brief: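 Percent growth inhibition was derived by comparing compound-exposed mutant yeast with vehicle-exposed cultures. The strain carries alterations in DNA damage repair.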

[4] = NCI Yeast Anticancer Drug Screen. Data for the cln2 rad14 strain (AID 165);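 note: 0% = growth equal to vehicle treated cultures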; settings: S. cerevisiae cln2 rad14 strain, at 50.0 µM, active compounds read high
Method in brief: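 Strain: cln2 rad14 yeast, altered in cell cycle control and DNA damage repair. Read-out: growth inhibition vs vehicle.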

[5] = NCI Yeast Anticancer Drug Screen. Data for the bub3 strain (AID 167); settings: S. cerevisiae bub3 mutant strain, at 50.0 µM, active compounds read high
Method in brief: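 Readout: yeast growth inhibition, expressed relative to vehicle-only wells. The test organism is a mutant strain from a panel with lesions in DNA repair or checkpoint genes.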

[6] = NCI Yeast Anticancer Drug Screen. Data for the mlh1 rad18 strain (AID 175); settings: S. cerevisiae mlh1 rad18 strain growth inhibition; at 50.0 µM; active compounds read high
Method in brief: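 A repair-deficient yeast strain is exposed to test compound, and growth is scored relative to vehicle-treated controls.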

Compound	growth inhibition [1]	growth inhibition [2]	growth inhibition [3]	growth inhibition [4]	growth inhibition [5]	growth inhibition [6]
CC(C)c1cccc(C(C)C)c1NC(=O)/C(CC(=O)CC(c1ccccc1)c1c(O)c2ccccc2oc1=O)=N/O (stereo not given)	-45.5%	4.85%	19.1%	-32.1%	-15.8%	18.3%
CC(C)(C)OP(O)(=S)OC(C)(C)C	14.5%	13.2%	15.8%	15.2%	16.1%	9.55%
CCOC(=O)CC(=O)CCl.[Cu+2]	-14.9%	-8.9%	-40.4%	-31.6%	-15.9%	-3.2%
COc1ccc([As]=O)cc1N (stereo not given)	4.8%	18.1%	8.75%	7.25%	-7.45%	-10.5%
C=Cn1nnc(N)n1	-4.9%	-0.45%	-16.7%	4.55%	17.1%	9.05%
CC1CS1 (stereo not given)	-5.7%	4.8%	-10.1%	2.9%	12.2%	-11.1%
O=C(O)C(=O)O.[Co].[NH-]CC[NH-].[NH-]CC[NH-]	4.9%	13.4%	6.65%	-12.8%	22.4%	12.8%
Cc1nc2ccccc2c(=O)n1-c1ccccc1F	-10.6%	-30.2%	-19.8%	4.8%	-20.9%	-29.8%
CN1CCOP(=O)(Oc2ccccc2)N1 (stereo not given)	-46%	-17.4%	-26.1%	-64.2%	4.5%	-16.1%
Cn1cnc([N+](=O)[O-])c1[Se]c1nc(N)nc2nc[nH]c12	-24.1%	-12%	-26.8%	15.2%	-7.65%	-17.9%
C[Si](C)(C)CN(N=O)C(N)=O	1.55%	3.4%	-3.45%	-25.2%	3.95%	9.45%
C=C[C](=C)[Pb]([CH2]C)([CH2]C)[CH2]C	-7.3%	4.75%	-10.5%	13.7%	-10.6%	5.5%
N#CC1(c2ccccc2)CCN(C2(c3ccccc3)CCCCC2)CC1	-23.4%	-30.2%	-5.7%	4.25%	-3.55%	-30.1%
Nc1ccn(C2OC(COP(=O)(O)Oc3ccccc3)C(O)C2O)c(=O)n1 (stereo not given)	11.1%	-11.8%	17.8%	4%	5.2%	11.3%
CO[C@H]1C[C@H](O[C@H]2CC[C@@]3(C)[C@H](CC[C@@H]4[C@@H]3CC[C@]3(C)[C@@H](C5=CC(=O)OC5)CC[C@]43O)C2)O[C@H](C)[C@H]1O	33.2%	5.95%	17.8%	23.1%	14.6%	-49%
Nc1cccc(SC2CC(=O)N(c3ccc(Cl)cc3C(=O)c3ccccc3)C2=O)c1 (stereo not given)	16.6%	-4.6%	34.2%	26.4%	19.9%	22.9%
Cc1cc(C)n(/C(N)=N/[N+](=O)[O-])n1	-15.3%	-18.9%	3.6%	12.6%	21.6%	15.2%
CCCC1(C(C)C)C(=O)NC(=S)NC1=O	10.7%	-7.2%	-1.9%	6.55%	-10.6%	-24.1%
CC(=O)[O-].CC(=O)[O-].O=C(N/N=C/c1cc(Cl)cc(Cl)c1O)c1ccncc1.[Ni+2]	-12.6%	18.4%	19.1%	-22.2%	-0.05%	16.9%
[C-]#[O+].[C-]#[O+].[C-]#[O+].[C-]#[O+].[Fe].[N-]=C(C(F)(F)F)C(F)(F)F	-16.4%	-19.8%	-11.7%	-0.25%	-11.2%	-25.4%

Compound	growth inhibition [1]	growth inhibition [2]	growth inhibition [3]	growth inhibition [4]	growth inhibition [5]	growth inhibition [6]
c1ccc2nc(-c3ccc4ccccc4n3)ccc2c1	-5.95%	-7.45%	-3.4%	-49.4%	-13.7%	-12.2%
N#CCC(=O)[O][Sn]([c]1ccccc1)([c]1ccccc1)[c]1ccccc1	98% (active)	98.3% (active)	98.8% (active)	97.8% (active)	97.8% (active)	98.7% (active)
COC12c3ccccc3-c3ccccc3C1[C@@H](C(=O)O)[C@H]2C(=O)O (stereo not given in full)	11.2%	1.6%	-11.6%	-14%	-24.4%	-10.3%
COc1ccc(NC2=C(C)C(=O)C3=C(C2=O)[C@H](COC(N)=O)[C@]2(OC)[C@@H]4N[C@@H]4CN32)cc1	81.7% (active)	79.7% (active)	74.8% (active)	71.6% (active)	69.4%	73.7% (active)
Nc1ccc(C(=O)O)cc1[As](O)O	-15.1%	-4.05%	5.95%	-6.4%	0.6%	-17.8%
[Cl][Rh]([Cl])([Cl])[Cl].[NH-]CC[NH-]	17.2%	15%	15.7%	-17.4%	-9.95%	8.55%
CC(C)(C)C1COP(=O)(C(C)(C)C)OC1 (stereo not given)	-12.6%	6.1%	-1.15%	-38.6%	10.6%	16.2%
CCCCCCCC(N)CC(=O)O (stereo not given)	-24.2%	-44.2%	-15.8%	-0.7%	-36.6%	-8.05%
[Se]=[Hf]=[Se]	1.35%	-24.7%	-28.7%	-8.6%	-11.8%	-26.6%
CC(=O)C1=C(O)C2C3c4c[nH]c5cccc(c45)CC3C(C)(C)N2C1=O (stereo not given)	22.6%	-11%	23.9%	-12.8%	15%	21.8%
CC1CC(O)C(=O)C(O[C@@H]2C[C@@H]3CC[C@@H]4[C@H](CC[C@]5(C)C(C6=CC(=O)OC6)CC[C@]45O)[C@@]3(C=O)C[C@H]2O)O1 (stereo not given in full)	7.95%	8.5%	-8.1%	-2.6%	-12.8%	-42.9%
C1CN2CCOC2O1	-12.4%	15.2%	-9.1%	4.65%	7.45%	-7.1%
OCC1OC(n2nnc3cc(Cl)c(Cl)cc32)C(O)C1O (stereo not given)	7.3%	-0.8%	5.85%	11.3%	18.8%	21.7%
Nc1c(Cl)c(Cl)nc(C(=O)O)c1Cl	16%	9%	7.05%	3.8%	21.5%	24.2%
CC#CC(O)(C(=O)OC)c1ccccc1 (stereo not given)	-7.35%	12.6%	-20.8%	-23.6%	-5.1%	-1.9%
CC(C)=CCC12Cc3ccc(O)cc3C(C(C)CN1)C2C (stereo not given)	-1.5%	9.8%	27.8%	11.8%	10.7%	25.7%
CN1C2CCC1CC(OC(=O)c1cccc(O)c1)C2 (stereo not given)	30.9%	0.55%	0.9%	4.95%	15.9%	16.4%
Cc1nc2cccc(F)c2c(=O)n1-c1nnc(C(F)(F)F)s1	16.9%	8.8%	16.5%	10.8%	-6.4%	15.5%
CC(=O)Nc1ccc2c(c1)C(=O)c1cc(NC(C)=O)ccc1-2	24.4%	-10.1%	-13.6%	1.55%	-2.75%	-7.5%
CN(C)/N=C(\N)c1nnn(C)n1	-4.45%	-14.2%	-15.2%	-32.8%	-11.2%	-0.3%
